The text below walks through data of PubChem BioAssay AID2014 (Sanford-Burnham Center for Chemical Genomics, 2009).

The target of this assay is Polyadenylate-binding protein 1 (Homo sapiens) (UniProt P11940). The assay is described as follows: PABP poly(A) RNA binding inhibitors, primary screen, biochemical, fluorescence polarization, uHTS (AID 2014).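 Also: calls also rest on retests at 20 µM and on dose response follow-up.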 Conditions: stronger effect = higher value.

The whole screen tested about 290,000 compounds, of which about 3,000 (1%) were called active. This is one part of a sample in which actives are shown more often than they occur. No rule for the calls is given here.

Sequence of Polyadenylate-binding protein 1 (Homo sapiens) (P11940 whole entry, looked up): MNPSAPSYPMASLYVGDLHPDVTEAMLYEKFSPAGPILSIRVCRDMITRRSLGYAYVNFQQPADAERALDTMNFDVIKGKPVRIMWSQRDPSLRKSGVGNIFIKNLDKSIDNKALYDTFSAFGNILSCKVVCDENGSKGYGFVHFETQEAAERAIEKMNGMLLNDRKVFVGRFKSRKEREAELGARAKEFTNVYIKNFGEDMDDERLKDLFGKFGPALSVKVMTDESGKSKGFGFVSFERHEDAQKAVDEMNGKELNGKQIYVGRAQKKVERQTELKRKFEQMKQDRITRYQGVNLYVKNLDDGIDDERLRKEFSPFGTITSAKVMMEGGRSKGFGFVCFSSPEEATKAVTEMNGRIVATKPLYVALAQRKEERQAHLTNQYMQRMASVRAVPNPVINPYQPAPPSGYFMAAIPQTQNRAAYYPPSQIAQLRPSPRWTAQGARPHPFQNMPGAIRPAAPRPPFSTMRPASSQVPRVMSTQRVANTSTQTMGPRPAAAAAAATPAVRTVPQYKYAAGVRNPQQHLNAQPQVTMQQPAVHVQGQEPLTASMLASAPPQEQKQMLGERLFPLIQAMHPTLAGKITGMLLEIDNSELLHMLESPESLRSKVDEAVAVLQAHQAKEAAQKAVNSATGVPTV

Broadly, the inhibition is the change of the read-out against control, counted positive when it falls. On to `Cc1nc(-c2ccc(F)cc2)c(CC(=O)N2CCN(S(=O)(=O)c3ccc(F)cc3)CC2)s1`, for which the inhibition (at 35 µM) is 6.2% (inactive). As for `Cc1nc2c(c(=O)n1Cc1ccco1)c1nc3ccccc3nc1n2Cc1ccccc1`, the inhibition (at 35 µM) is 57.3% (active). For `NS(=O)(=O)c1cccc(NC(=O)CC23CC4CC(CC(Br)(C4)C2)C3)c1`, the inhibition (at 35 µM) was -11.5% (inactive). `CC(Cc1ccccc1)C(=O)N(C)Cc1ccccc1` (centres undefined): the inhibition (at 35 µM) is 2% (inactive).

With `COc1ccc([N+](=O)[O-])cc1N(CC(=O)Nc1ccccc1C(=O)N1CCOCC1)S(C)(=O)=O`, the inhibition (at 35 µM) is -5.6% (inactive). Still for that read-out and setting: next, `CC(C)[C@H](NC(=O)N1CC(=O)Nc2ccccc21)C(=O)N[C@@H](Cc1c[nH]c2ccccc12)C(=O)O`: -3.1% (inactive); `Cc1ccc(C(=O)NC2CCN(C(=O)Nc3ccccc3Cl)CC2)cc1`: 8.2% (inactive). On the same count and under the same terms, for `CCOC(=O)C1(CCOc2ccccc2)CCN(Cc2cc(OC)cc(OC)c2)CC1` the value was 10.8% (inactive); for `COc1ccccc1C1CCN(c2ccc([N+](=O)[O-])cn2)CC1`, 3.2% (inactive). `O=C1CCCC(O)=C1N=Nc1ccc2ncsc2c1`: the inhibition is, setting by setting: (at 35 µM) -16.7% (active); (confirmation repeats, at 20 µM) 53.4%. With `COc1ccc(NC(=O)CCN2C(=O)/C(=C/c3ccc4c(c3)OCO4)SC2=S)cc1`, for the setting “at 35 µM”, the inhibition was 28.4% (inactive). Take `CS(=O)(=O)N1CCN=C1SCc1ccc(F)cc1`: the inhibition (at 35 µM) is 0.3% (inactive). Still for that read-out and setting: for `Fc1cc(F)c2nc(Nc3nc4c(F)cccc4s3)sc2c1` the value was 0.5% (inactive). Turning to `Cc1cc(/C=C2/SC(=O)N(CC(=O)N3CCCC3)C2=O)c(C)n1C`, under “at 35 µM”, the inhibition was 19.7% (inactive). Still for that read-out and setting: for `CCN(C(=O)CSc1nnc(-c2ccncc2)o1)c1ccccc1` the value was -2.5% (inactive). Consider `CCCSc1nc(NCc2ccco2)c2c3c(sc2n1)COC(C)(CC)C3` (centres undefined), for which the inhibition (at 35 µM) was 9.5% (inactive).

As for `O=C(COC(=O)C12CC3CC(CC(C3)C1)C2)NCc1ccco1`, the inhibition reads like this: (at 35 µM) 26% (active); (confirmation repeats, at 20 µM) 62.4%. Turning to `O=C(CC12CC3CC(CC(C3)C1)C2)NCc1ccco1`, for the setting “at 35 µM”, the inhibition is -13.1% (inactive). On the same count and under the same terms, next, `O=C(COc1ccc([N+](=O)[O-])cc1)Nc1ccc(N2CCCC2)cc1`: 7% (inactive). Still for that read-out and setting: next, `O=C(N/N=C/c1ccccc1O)/C(=C/c1ccccc1)CCO`: -0.9% (inactive); `O=C(N/N=C/c1c(Cl)[nH]c2ccccc12)c1sc2ccccc2c1Cl`: -2.8% (inactive).

`O=C(CCCN1C(=O)/C(=C/c2ccccc2)SC1=S)Nc1ccc(O)cc1`: the inhibition (at 35 µM) was -7.7% (inactive). The same measure, in the same setting: for `CCOC(=O)N1CCN(C(=O)COCc2cc(-c3ccc4c(c3)OCO4)on2)CC1` the value was 3.8% (inactive); for `CC1(C)CC(=O)NC=C(c2ccccc2)C1`, -9.5% (inactive); for `Cc1cc2c(cc1C)[n+](C)cn2CC(O)COCC1CC=CCC1` (centres undefined), 77.8% (active). Still for that read-out and setting: for `COc1ccc(-c2csc(NC3OC(=O)c4ccccc43)n2)cc1` (centres undefined) the value was -0.5% (inactive); for `O=C(CCCN1CCc2[nH]c3ccc(F)cc3c2C1)c1ccc(F)cc1`, -1.4% (inactive).

For the compound `COc1cc2c(cc1O)[C@H](Cc1ccc(Oc3cc(C[C@@H]4NCCc5cc(OC)c(O)cc54)ccc3O)cc1)NCC2`, the inhibition is 0.1% (active) (at 35 µM) and 91.3% (confirmation repeats, at 20 µM). With `CCN(CC(=O)NCc1ccco1)S(=O)(=O)c1ccc(F)cc1`, the inhibition (at 35 µM) is -5.2% (inactive). Still for that read-out and setting: for `CCOC(=O)c1c(S(=O)(=O)Nc2ccc(CN3CCC(C)CC3)cc2)c(C)n(C)c1C` the value was -2.2% (inactive). In the case of `Cc1cccc(OCC(=O)NC2CC(C)(C)NC(C)(C)C2)c1`, the inhibition (at 35 µM) is 6.7% (inactive). In the case of `Cc1cnc(C)c(N2CCN(C(=O)C3CCC(=O)N(CCc4cccc(F)c4)C3)CC2)n1` (centres undefined), the inhibition (at 35 µM) was 4.1% (inactive). Take `COc1ccc(CC(NC(C)=O)C(=O)NC2CCN(C(=O)c3ccc(Cl)cc3)CC2)cc1` (centres undefined): where the note is “at 35 µM”, the inhibition was 3.2% (inactive). With `C/C=C(/C)C(=O)OC1Cc2c(ccc3ccc(=O)oc23)OC1(C)C` (centres undefined), where the note is “at 35 µM”, the inhibition is 5.5% (inactive). Same read-out and setting: next, `COc1ccccc1CN1CC(C(=O)NCCc2cn[nH]c2)CCC1=O` (centres undefined): 27% (inactive). On the same count and under the same terms, next, `Cc1nc(SCC(=O)NC2CCCC2)[nH]c(=O)c1C`: 3.8% (inactive). Take `COc1ccc(NC(=O)c2cc([N+](=O)[O-])ccc2NC(=O)CNC2CCCCC2C)c(OC)c1` (centres undefined): under “at 35 µM”, the inhibition was 9.1% (inactive). On the same count and under the same terms, next, `CCNc1c(NS(=O)(=O)c2ccc(C3CCCCC3)cc2)c(=O)oc2ccccc12`: 2.8% (inactive). On the same count and under the same terms, next, `Cc1cc(C)c2nc(-c3ccco3)cc(C(=O)O)c2c1`: 91.2% (active); `C[C@@H]1CC[C@@]2(OC1)O[C@H]1C[C@H]3[C@@H]4CC=C5C[C@@H](O)[C@H](O)C[C@]5(C)C4CC[C@]3(C)[C@H]1[C@@H]2C` (some centres undefined): 7.2% (inactive); `CCOC(=O)C(Cc1ccccc1)NC(=O)CCC(=O)c1ccc(OC)cc1` (centres undefined): -2.7% (inactive). Still for that read-out and setting: next, `COc1ccccc1NC(=O)Nc1nnc(Cc2ccc(F)cc2)s1`: -15% (inactive). For the compound `CC(=O)NS(=O)(=O)c1ccccc1`, the inhibition (at 35 µM) was 8.1% (inactive). For `O=C(NCCN1CCOCC1)c1ccc(/C=C2\Sc3ccccc3N(Cc3ccc(F)cc3)C2=O)cc1`, where the note is “at 35 µM”, the inhibition was -1.5% (inactive).

`O=C(/C=C/c1ccc([N+](=O)[O-])o1)NNC(=O)c1ccc(F)cc1`: where the note is “at 35 µM”, the inhibition is 8.2% (inactive). Take `COc1ccc(NS(=O)(=O)c2cc(NC(=O)C3CCCCC3)ccc2N2CCOCC2)cc1`: the inhibition reads like this: (at 35 µM) 67.6% (active); (confirmation repeats, at 20 µM) 92.5%.

Regarding `O=C1CC(c2ccccc2)C(=O)N1c1cccc(O)c1` (centres undefined), the inhibition (at 35 µM) was -5.5% (inactive). Same read-out and setting: next, `Cc1ccc(C(=O)COC(=O)CCN2C(=O)C3C4CCC(C4)C3C2=O)cc1C` (centres undefined): -12.4% (inactive); `COc1ccc(Cc2nc3ccc(C(=O)NCC4CCOCC4)cc3o2)cc1OC`: 11.1% (inactive); `O=C(OCc1cc2ccccc2[nH]c1=O)c1cccnc1`: -2.2% (inactive). On the same count and under the same terms, next, `CC(C)[C@@H](C(=O)O)N(Cc1cccc(CN([C@H](C(=O)O)C(C)C)S(C)(=O)=O)c1)S(C)(=O)=O`: 4.8% (inactive). Consider `Cc1cc(C)c(C#N)c(SCc2[nH]nc3c2C(c2ccccc2)C(C#N)=C(N)O3)n1` (centres undefined), for which the inhibition (at 35 µM) is -7.3% (inactive). On the same count and under the same terms, next, `N#CC1=C(N)Oc2c(ccc3cccnc23)C1c1ccncc1` (centres undefined): 10.6% (inactive). As for `O=C(COc1ccc(/C=N/NC(=O)c2ccc(O)cc2)cc1)Nc1ccc([N+](=O)[O-])cc1`, the inhibition by setting is: (at 35 µM) 94.5% (active); (confirmation repeats, at 20 µM) 77.2%. For `Nc1ccc(C(=O)NCc2ccccc2)cc1`, the inhibition (at 35 µM) was 3.4% (inactive). As for `CCC(=O)N1CCCc2ccccc21`, the inhibition (at 35 µM) was 59.1% (active). With `CCCCCCn1cc(C(=O)O)c(=O)c2cc(F)c(N3CCCCC3)cc21`, the inhibition (at 35 µM) was -0.7% (inactive).

With `O=c1[nH]c(=S)[nH]c2[nH]c(=S)[nH]c12`, the inhibition (at 35 µM) was 91.1% (active). As to `Cc1ccc2cc(C)c(N3CCN(c4ccc(F)cc4)CC3)nc2c1`, where the note is “at 35 µM”, the inhibition is -13.2% (inactive). `O=C1CCNCCN1[C@H](CO)Cc1ccccc1`: the inhibition (at 35 µM) was -8.7% (inactive). For the compound `Cc1cc(=O)n2[nH]c(-c3sccc3-n3c(C)ccc3C)cc2n1`, the inhibition is 31.1% (active) (at 35 µM) and 94.5% (confirmation repeats, at 20 µM).

For `CC1(C)CC(=O)C(C2c3ccccc3S(=O)(=O)c3ccccc32)C(=O)C1`, the inhibition (at 35 µM) was 62.9% (active). Same read-out and setting: next, `Cc1cc(OC(=O)c2c(Cl)cccc2Cl)nc(C)n1`: 8.5% (inactive).
